Test results as given in PubChem BioAssay AID2234 (The Scripps Research Institute Molecular Screening Center, 2010).
The whole screen tested about 320,000 compounds, of which about 480 (0.15%) were called active. What follows is part of a selection rich in actives, with near analogues and random picks from the rest. Values without a mark were called inactive. Rule as the data show it: active = inhibition above about 33%; inactive = the rest.

The compounds below were run against Lytic switch protein BZLF1 (Epstein-Barr virus (strain B95-8)) (UniProt P03206) (assay: Zta-DNA interaction blockers, Epstein-Barr virus – biochemical, fluorescence polarization, single concentration, counter-screen for EBNA-1 inhibitor project, primary screen (AID 2234)). Settings: ZTA-DNA binding, at 11 µM, stronger effect = higher value.
Chain of Lytic switch protein BZLF1 (Epstein-Barr virus (strain B95-8)) (P03206 whole entry, looked up): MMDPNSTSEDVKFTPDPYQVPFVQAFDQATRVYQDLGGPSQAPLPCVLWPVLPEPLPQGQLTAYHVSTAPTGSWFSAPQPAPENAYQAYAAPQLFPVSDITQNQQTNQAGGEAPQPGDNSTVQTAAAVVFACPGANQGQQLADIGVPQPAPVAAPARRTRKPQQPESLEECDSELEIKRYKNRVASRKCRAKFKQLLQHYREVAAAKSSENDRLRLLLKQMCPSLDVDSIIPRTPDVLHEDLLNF

| Structure (SMILES) | inhibition |
| --- | --- |
| O=C(COC(=O)c1cc(=O)[nH]c2ccccc12)NCc1cccc(Cl)c1 | -4.76% |
| CCC(C)OC(=O)C(C)Oc1ccc(-c2ccccc2)cc1 (stereo unspecified) | -16.6% |
| COc1ccc2c(c1)cc1n2CCN=C1NN | 8.48% |
| CC(=O)Nc1c2c(nn1-c1ccc(C)cc1C)CS(=O)C2 (stereo unspecified) | -22.1% |
| O=C(c1cccc(-n2cccc2)c1)N1CCN(S(=O)(=O)c2ccc(F)cc2)CC1 | -25.8% |
| COc1ccc(C(=O)NC2CC2)cc1OC1CCN(C/C=C/c2ccccc2)CC1 | -17.4% |
| CC(=O)c1sc(NC(=O)CCN2C(=O)C3CC=CCC3C2=O)nc1-c1ccccc1 (stereo unspecified) | 0.93% |
| CC1(c2nnc(-c3ccncc3)o2)CC(c2cccnc2)=NO1 (stereo unspecified) | -4.98% |
| Cc1ccc(N2CCN(S(=O)(=O)N(C)C)CC2)cc1Cl | 10.4% |
| CCN1CCN(CCNC(=O)c2ccc(/C=C3/Sc4ccccc4N(Cc4cccc(C)c4)C3=O)cc2)CC1 | 56.8% (active) |
| CCN1C(=NCC(C)C)N[C@@H](CCc2ccccc2)[C@H](C(=O)NCC(C)C)[C@H]1C | -17.1% |
| CCN(CC)c1ccc(C(=O)Nn2c(C)nc3ccccc3c2=O)cc1 | -9.3% |
| O=C(Cc1ncc(C(F)(F)F)cc1Cl)Nc1cccc(Br)c1 | -13.5% |
| CCC(C)(C)n1nnnc1C(c1cccs1)N1CCN(c2nc3ccccc3s2)CC1 (stereo unspecified) | 4.48% |
| O=C(OCC1OC(Oc2ccc(O)cc2)C(O)C(O)C1O)c1ccccc1 (stereo unspecified) | -3.45% |
| Cc1nc(N)c(Br)c(C)c1Br | 10.1% |
| CCCN1CCN(C(=O)CCCNC(=O)c2ccc(Cl)cc2)CC1 | 1.38% |
| CCN(CC)c1ccc2oc(=O)c(C)nc2c1 | 112% (active) |
| Cc1ccc(C(=O)c2coc3ccc(O)c(CN(C)C)c23)cc1 | -9.15% |
| Cn1c(N)c(C(=O)COC(=O)/C=C/c2ccc(OC(F)F)cc2)c(=O)n(C)c1=O | 4.46% |
| CCOC(=O)CNc1nc(Cl)nc(Nc2ccccc2)n1 | 3.82% |
| CCCC(C)n1[nH]c(=O)c2c(C)cc(C)nc21 (stereo unspecified) | 11.1% |

| Structure (SMILES) | inhibition |
| --- | --- |
| COc1ccc(N2CCN(C(=O)CN3C(=O)COc4ccccc43)CC2)cc1 | 49.2% (active) |
| O=C(Nc1ccc2oc(-c3ccccc3F)nc2c1)c1ccco1 | 15.1% |
| CC(=O)c1c(C)[nH]c(C(=O)OCC(=O)Nc2c(C)cccc2C)c1C | 3.88% |
| COc1ccc(-c2nnc(SC(=O)N3c4ccccc4Sc4ccccc43)o2)cc1 | 6.65% |
| Cc1csc(CN(C)C(=O)CC2C(=O)NCCN2CC(C)(C)C)n1 (stereo unspecified) | 5.13% |
| CN(C)Cc1c(O)ccc2occ(C(O)c3ccccc3)c12 (stereo unspecified) | -10.8% |
| Cn1cnc2c1c(=O)n(Cc1c(Cl)cccc1Cl)c(=O)n2C | -29.3% |
| COc1cc(-c2nnc(Cn3cc(C(F)(F)F)ccc3=O)o2)cc(OC)c1OC | 5.1% |
| CSc1nnc(SCc2nc3sc(C(=O)O)c(C)c3c(=O)[nH]2)s1 | 41.9% (active) |
| O=C(O)C1CCCN1C1=NS(=O)(=O)c2ccccc21 (stereo unspecified) | 9.03% |
| CC12CCC(=O)N1C(C(=O)NCCN1C(=O)S/C(=C\c3ccccc3F)C1=O)CS2 (stereo unspecified) | -4.27% |
| O=C(CSc1nc(C2CC2)nc2ccccc12)Nc1cccc(O)c1 | -4.91% |
| Cc1ccc(-c2nc3ccccc3[nH]2)cc1N | -1% |
| Cc1ccc(-c2csc(NC(=O)C3=COCCO3)n2)cc1C | -12.1% |
| C=CCn1c(COc2ccc(F)cc2)nnc1SCC(=O)Nc1cccc(S(N)(=O)=O)c1 | 3.26% |
| COc1ccccc1P(=O)(c1ccccc1)c1ccccc1NC(C)=O (stereo unspecified) | 6.44% |
| N#CCSc1nc2ccc(N3CCOCC3)cc2c(=O)n1CCc1ccccc1 | -10.6% |
| COc1ccc(N2CCN(C3CCCCC3NS(=O)(=O)c3ccccc3)CC2)cc1 (stereo unspecified) | -13.4% |
| O=C(Nc1ccccc1)c1cc2ccccc2[nH]1 | -12.6% |
| CCC(=O)Nc1ccc(Nc2nc(Cl)nc(Nc3ccc(NC(=O)CC)cc3)n2)cc1 | 33.6% (active) |
| COC(=O)c1ccccc1NC(=O)C1CCN(C(=O)N2CCOc3ccccc32)CC1 | -14.3% |
| COc1ccc(C(=O)NCCn2nc(C)cc2C)cc1OC1CCN(C(C)=O)CC1 | -1.11% |

| Structure (SMILES) | inhibition |
| --- | --- |
| CCCCS(=O)c1snnc1C (stereo unspecified) | -5.28% |
| O=S(=O)(c1cccc(-c2nnc(SC(F)F)n2-c2ccccc2)c1)N1CCCCC1 | -1.62% |
| Cc1cc(/C=N/NC(N)=O)c(C)n1C1CCCCC1 | 15.4% |
| CC(C)N(C(=O)Cn1cc(S(=O)(=O)CC(=O)N2CCOCC2)c2ccccc21)C(C)C | -2.48% |
| CC1CCCCC1NC(=O)c1cn(C)c2ccc(S(=O)(=O)N3CCOCC3)cc2c1=O (stereo unspecified) | 3.74% |
| O=C(CCCC(=O)N(CC(=O)NC1CCCC1)Cc1ccccc1Cl)Nc1ccccn1 | 2.7% |
| CCNc1nc(Oc2ccc(C(=O)OC)cc2)nc(N2CCOCC2)n1 | 26.6% |
| CCCC(C)C(=O)Nc1ccc(NC(C)=O)cc1 (stereo unspecified) | -5.74% |
| Cc1ccc(Cc2nnc(SCC(=O)Nc3ccc(C)cc3C)[nH]c2=O)cc1 | 2.99% |
| Cc1ccccc1CN1C(=O)c2ccccc2Sc2ccc(C(=O)NCCCN3CCOCC3)cc21 | 5.14% |
| O=C(NCCCN1CCOCC1)c1ccc2c(c1)N(Cc1cccc(F)c1)C(=O)c1ccccc1S2 | -13.9% |
| Cc1ccc2c(C)c(C(=O)N3CCN(c4ccncc4)CC3)oc2c1C | 1.76% |
| CC(C)c1ccc(-c2nn[nH]n2)cc1 | -11.4% |
| O=C(O)Cc1csc(NC(=O)CSc2nnnn2-c2ccc(O)cc2)n1 | 2.08% |
| N[C@@H](Cc1ccccc1)C(=O)N1CCOCC1 | 0.06% |
| CC(NC(=O)c1cccc2ccccc12)c1ccc2c(c1)CCCC2 (stereo unspecified) | -9.25% |
| COC(=O)c1c(-c2ccsc2)oc2ccc(-c3cc(OC)c(OC)c(OC)c3)cc12 | -1.27% |
| CC(=O)Nc1ccc(NC(=O)C2CCCN2S(=O)(=O)c2cccc(C(F)(F)F)c2)cc1 (stereo unspecified) | 17.1% |
| O=C(CNS(=O)(=O)c1ccc(Br)s1)N1CCN(C(=O)c2ccco2)CC1 | 0.26% |
| CCCCC(C(=O)NC(C)(C)C)N(Cc1ccccc1)C(=O)c1snc(C(N)=O)c1N (stereo unspecified) | -11.4% |
| Cc1cccc(N2C(=O)N3[C@H](c4ccc(F)cc4)[C@@H]4C(=O)N(C5CCCCC5)C(=O)[C@@H]4[C@]3(Cc3ccccc3)C2=O)c1 | -2.81% |
| Cc1ccc(C(=O)O)cc1-c1ccc(/C=C2\SC(=O)N(CC(=O)Nc3ccc4c(c3)OCO4)C2=O)o1 | 9.2% |

| Structure (SMILES) | inhibition |
| --- | --- |
| Cc1sc2nc(CSCC(=O)NC3CCCCC3)[nH]c(=O)c2c1C | -20.2% |
| C=C(Cl)COC(=O)C1C2C=CC(C2)C1C(=O)O (stereo unspecified) | -6.87% |
| COC(=O)Nc1ccc(S(=O)(=O)N(C)CC(F)(F)C(F)F)cc1 | 9.51% |
| CCOc1cc(-c2noc(CCCC(=O)NC3CCCCC3)n2)ccc1OC | -2.96% |
| CC(=O)Nc1ccc(NC(=O)COC(=O)c2ccccc2C(=O)c2ccccc2)cc1 | 1.75% |
| COC(=O)c1ccc(NC(=O)CSc2nnc(Cc3cccn3C)n2-c2ccc(F)cc2)cc1 | 11.4% |
| CN(C(=O)C1CCN(c2ncnc3c2nc2n3CCCCC2)CC1)C1CCCCC1 | -0.51% |
| CC(C)(C)C(=O)COC(=O)c1cc(S(=O)(=O)N2CCCCC2)ccc1N1CCOCC1 | -4.54% |
| CCOC(=O)CC(NC(=O)C1c2ccccc2Oc2ccccc21)c1ccc(C)cc1 (stereo unspecified) | 2.93% |
| Cc1ccc(Cc2nnc(SCC(=O)Nc3ccccc3C)[nH]c2=O)cc1 | 0.83% |
| CCc1c(C)nc(N)n2c(SCC(=O)NC3CCCCC3)nnc12 | -21.8% |
| O=C(NC1CCCCC1)N1CCc2[nH]c3ccccc3c2C1 | -20.7% |
| Cc1ccc(C)c(OCC(=O)NNC(=O)C2CCC2)c1 | 1.86% |
| CC(=O)c1sc2nc(SCC(=O)N3CCCCC3)[nH]c(=O)c2c1C | -1.4% |
| COc1ccc(C(C(=O)NCC2CCCO2)N(C(=O)Cn2nnc3ccccc32)c2ccc(NC(C)=O)cc2)cc1OC (stereo unspecified) | -7.72% |
| CCC1=C(OC(=O)N(CC)CC)N2C(=O)OC(=NCC3CC3)[C@]2(C)[C@H]2C1=CC[C@H]1C(=O)N(CC(=O)OC)C(=O)[C@H]12 | 14% |
| Cc1cc(NC(=O)CS(=O)(=O)c2cn(C)c3ccccc23)no1 | 3.47% |
| CCN1C(=O)C(=O)N(CC(=O)Nc2cc(C)ccc2C)C1=O | 9.39% |
| Cc1cc(/C=C2\SC(=Nc3ccc(N4CCOCC4)cc3)N(C)C2=O)c(C)n1-c1cccnc1 | -10.5% |
| CCC(C)C(=O)Nc1ccccc1N1CCN(c2ccc(F)cc2)CC1 (stereo unspecified) | -25.1% |
